This is a sample that favours compounds with a hit; in the whole collection about 3.3% have one here.
WRN inhibitor: qHTS for Inhibitors of WRN Helicase | 0.46% of 360,000 active | Potency, µM (doses to about 114 µM), without a hit: at the highest dose activity change, negative = inhibition, hits mostly inhibitors | Bifunctional 3'-5' exonuclease/ATP-dependent helicase WRN (Homo sapiens), Q14191 | WRN helicase unwinding, fluorescent forked duplex, kinetic; note: potency is the fitted concentration of half-maximal effect; nearly all actives have a fitted effect of over 55% in size
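WRN at 20 nM final preincubated with compound 15 min at room temperature; reaction started with 100 nM fluorophore/quencher forked duplex oligonucleotide and 2 mM ATP final. Unwinding followed kinetically by red fluorescence (ex 525, em 598 nm).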
USP1-UAF1 inh: Inhibitors of USP1/UAF1: Primary Screen; Ubiquitin carboxyl-terminal hydrolase 1 (Homo sapiens), O94782; recombinant USP1/UAF1, Ub-Rhodamine cleavage fluorescence; Potency, µM (highest dose often 57.1 µM), for inactives: at the highest dose activity change, negative = inhibition, hits mostly inhibitors; 0.23% of 390,000 active; note: potency is the fitted concentration of half-maximal effect; nearly all actives have a fitted effect of over 60% in size
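USP1/UAF1 complex (1 nM) preincubated 15 min at room temperature with compound, then Ub-Rho substrate (150 nM final) added. Kinetic fluorescence at 480/540 nm over 6 reads at 60 s intervals; 50 mM HEPES pH 7.8, 0.5 mM EDTA, 0.1 mg/ml BSA, 1 mM TCEP, 0.01% Tween-20.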
PI5P4Ka inh: qHTS for Inhibitors of phosphatidylinositol 5-phosphate 4-kinase (PI5P4K); Phosphatidylinositol 5-phosphate 4-kinase type-2 alpha (Homo sapiens), P48426; PI5P4Kalpha enzyme, ADP-Glo luminescence, 60 min; active compounds read low; max response, %; 1.2% of 330,000 active; active = max response of -50% or lower; inconclusive = between -30% and -50%; inactive = -30% or higher; note: value at the top dose of about 77 µM
Target sequence (P48426 whole entry, looked up): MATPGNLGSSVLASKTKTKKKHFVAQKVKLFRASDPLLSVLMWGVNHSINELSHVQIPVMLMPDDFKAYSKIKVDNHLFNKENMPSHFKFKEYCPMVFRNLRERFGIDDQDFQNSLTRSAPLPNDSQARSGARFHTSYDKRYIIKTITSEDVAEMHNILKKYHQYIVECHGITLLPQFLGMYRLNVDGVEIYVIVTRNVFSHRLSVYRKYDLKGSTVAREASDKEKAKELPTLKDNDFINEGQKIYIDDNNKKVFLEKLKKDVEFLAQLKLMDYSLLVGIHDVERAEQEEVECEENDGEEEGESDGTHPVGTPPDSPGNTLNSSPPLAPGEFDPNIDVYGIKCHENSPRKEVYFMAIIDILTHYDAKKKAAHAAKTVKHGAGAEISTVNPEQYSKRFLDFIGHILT
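Enzyme plus substrate dispensed, test compounds pinned in, then ATP (5 microM final) added. After 60 min at RT, ADP-Glo reagent 1 for 45 min and reagent 2 for 30 min preceded luminescence imaging.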
PLK1 PBD block: qHTS for Inhibitors of PLK1-PDB (polo-like kinase 1 - polo-box domain): Primary Screen | Potency, µM, inactives show max response, negative = inhibition, most hits filed as inhibitors | AID 720504, 2013 | 2.8% of 360,000 active | Plk1 PBD binding of FITC phosphopeptide, fluorescence polarization; note: potency is the fitted concentration of half-maximal effect; series mostly up to about 57 µM; nearly all actives have a fitted effect of over 65% in size
USP2a inh: qHTS Assay for Inhibitors of Ubiquitin-specific Protease USP2a Using CHOP2 as the Reporter; Ubiquitin carboxyl-terminal hydrolase 2 (Homo sapiens), O75604; USP2 core, Ub-CHOP2 coupled fluorogenic reporter, 485/531; Potency, µM (top dose mostly 38.3 µM), without a hit: top-dose activity change, negative = inhibition, actives largely listed as inhibitors; 0.01% of 330,000 active;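 note: potency is the fitted concentration of half-maximal effect; plate controls were DMSO wells for no effect and full inhibition by NEM control for full effect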
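Deubiquitinase activity read as fluorescence (485/531 nm) after Ub-CHOP2 cleavage activates the enterokinase reporter on its substrate; USP2 core 10nM, Ub-CHOP2 and substrate 25nM each, 30min compound preincubation then 60min RT; data normalized to NEM, curves fitted.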
The depositor's hits bear a star; ? = inconclusive; / = no result shown; [ ] = remark or other dose. Unless noted, calls come from the whole dose curve; as a rule, active = well fitted curve in the direction sought with a large enough effect; inconclusive = small, poorly fitted or top-dose-only effect, or another doubt; inactive = no such curve, though single readings can be large; an effect the other way counts as inactive or inconclusive. Unless noted, % is set by controls: 0 for no effect and ±100 for the full control effect.

SMILES	WRN inhibitor	USP1-UAF1 inh	PI5P4Ka inh	PLK1 PBD block	USP2a inh
CCn1c(=O)cc(SCC(=O)NCCc2cccc(C)c2)c2ccccc21	/	2.7%	/	/	/
Cc1ccc(N(C)C(CNS(=O)(=O)c2ccccc2)c2ccccc2)cc1 (stereo unspecified)	/	-12.4%	/	/	/
COc1cccc(CNC(=O)CCc2c(C)c3cc4c(C)coc4c(C)c3oc2=O)c1	/	-0.2%	/	/	/
Cc1cc(=O)[nH]c(Nc2cccc(Cl)c2C)n1	1.5%[57.1 µM]	-23.6%	-2.4	-0.8%	0.3%
O=C(NNC(=S)NC(=O)c1ccccc1[N+](=O)[O-])c1ccccc1Cl	1.2%	-9.2%	0.9	-6.7%	0.9%
O=C(Oc1ccc(C(=S)N2CCOCC2)cc1)c1ccc([N+](=O)[O-])cc1	11.9%	-11.8%	0.4	-3.9%	-1.6%
C=CC[n+]1ccc(/C=C2\C=Cc3cc(C)ccc3N2CC)c2ccccc21	39.8µM*	-1.9%	?	-17.6%	1.2%
O=C(NCc1ccc2c(c1)OCO2)c1ccc2c(c1)N(Cc1cccc(Cl)c1)C(=O)c1ccccc1S2=O (stereo unspecified)	/	-12.3%	/	/	/
O=c1[nH]c2ccccc2c(O)c1O	-1.8%	-6.7%	-96.3*	10.6µM*	1.9%
COc1ccc(OC)c(NC(=O)CCN2CCCC(C)C2)c1 (stereo unspecified)	-4.0%	-3.6%	/	-1.5%	-1.5%
CC(C)C[C@@H](CNCC(=O)[C@H](CC(C)C)NC(=O)c1[nH]cnc1C(=O)N[C@H](CN)CC(C)C)NC(=O)c1nc[nH]c1C(=O)N[C@@H](Cc1ccccc1)C(=O)O	11.1%	-21.2%	?	21.2µM*	/
Cc1ccc(NC(=O)Cn2c(=O)n(CCC(=O)N3CCc4ccccc4C3)c(=O)c3ccccc32)c(C)c1	/	-8.7%	/	/	/
Cc1cc2c(=Cc3ccc(N(C)C)cc3)c3ccccc3n2[n+]1C	35.5µM*	?	-20.7	12.8%	/
N#CC1=C(N)SC(N)=C(C#N)C1Cc1ccccc1	-21.0%	?	-51.6*	25.4%	4.1%
CCOc1ccc(CNC(=O)c2ccccc2NC(=O)C2=CSCCO2)cc1	0.7%	-19.5%	-5.4	23.8µM*	1.9%
Clc1ccccc1Cn1nc(-c2ccccc2)nc1-c1ccccc1	0.5%	-14.5%	23.0	3.6%	3.0%
COc1c(Cl)cc(-c2noc(C)c2C(=O)NCc2ccc3c(c2)OCO3)cc1Cl	-2.3%	-17.3%	-2.5	-6.6%	-1.2%
O=c1cc(-c2ccccc2)n2c(SCc3ccc([N+](=O)[O-])cc3)nnc2[nH]1	/	-3.4%	/	/	/
Cc1ccc(-n2c(O)c(C=Nc3ccccc3-c3n[nH]c(=S)[nH]c3=O)c3ccccc3c2=O)c(C)c1	0.4%	-27.5%	-19.7	26.7µM*	-8.8%
O=C(Nc1cccc(Br)c1)c1ccc2nc(N3C(=O)CCC3=O)sc2c1	?	-29.9%	-58.4*	-11.5%	-0.4%
CC1CCCCC1NC(=O)COC(=O)c1c2c(nc3ccccc13)/C(=C/c1ccco1)CC2 (stereo unspecified)	?	-22.3%	-83.0*	10.6µM*	?
Cc1ccc(NC(=O)C(Cc2ccccc2)N2Cc3ccccc3C2=O)cc1Cl (stereo unspecified)	/	-12.7%	/	/	/
CC(/C=C1\SC(=S)N(NC(=O)c2ccncc2)C1=O)=C\c1ccccc1	?	1.3%	-16.3	-23.2%	5.8%
COC(=O)c1ccc(NC(=O)CCS(=O)(=O)c2ccc3c(c2)NC(=O)C(C)S3)cc1 (stereo unspecified)	-1.2%	-28.9%	-24.3	5.97µM*	1.4%
S=C(CN1CCCC1=S)N1CCOCC1	-29.8%	-3.7%	4.7	-15.3%	/
SMILES	WRN inhibitor	USP1-UAF1 inh	PI5P4Ka inh	PLK1 PBD block	USP2a inh
CCc1ccc(-n2nc(C)c3c(C(=O)Nc4cc(OC)cc(OC)c4)cc(C)nc32)cc1	/	-23.6%	/	/	/
O=C(O)c1ccc2c(c1Nc1ccccc1)C(=O)c1ccccc1C2=O	-13.5%[11.6 µM]	?	-54.1*	-8.5%	-0.4%
Cc1[nH][nH]c(=O)c1C(c1cc(Br)ccc1O)c1c(C)[nH][nH]c1=O	-11.9%	-7.7%	-12.8	23.8µM*	2.6%
NS(=O)(=O)c1cccc(NC(=O)c2cc3ccccc3o2)c1	-5.5%	-14.3%	-6.5	21.2µM*	3.1%
COc1ccc(CCN2CN(S(=O)(=O)c3ccc(OC)cc3)c3nc4ccccc4nc32)cc1	-25.8%	-21.6%	2.9	23.8µM*	-6.3%
CCOc1cc(/C=N/Nc2cccc(C(=O)O)c2)ccc1OC(=O)c1ccccc1	-20.3%	-23.7%	4.6	29.9µM*	6.9%

Compound activity (PubChem)
